What all share (settings): mRNA level, 48 h; actives raise or lower the signal
Read-out in assay [1]: Fatty acid synthase (Homo sapiens) (UniProt P49327)
The assay is described as follows: LTEA_HepaRG_FASN: Life Technologies and Expression Analysis (LTEA) Assay for Fatty Acid Synthase (FASN) using HepaRG (AID 2283448). The procedure, abridged:
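Differentiated human HepaRG cells were exposed for 48 h in serum-free induction medium to eight half-log concentrations up to 100 uM in 0.5% DMSO, in duplicate. FASN mRNA was quantified by TaqMan qRT-PCR, normalized to ACTB/GAPDH/POLR2A, and fitted bidirectionally against DMSO.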

Read-out in assay [2]: Cyclin D2 (CCND2), CCND2 (gene 894)
The assay is described as follows: LTEA_HepaRG_CCND2: Life Technologies and Expression Analysis (LTEA) Assay for Cyclin D2 (CCND2) using HepaRG (AID 2283449).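 Also: CCND2 transcript measured by TaqMan qRT-PCR and normalised to three housekeeping genes.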 The procedure, abridged:
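Chemicals in 0.5% DMSO, eight half-log concentrations from 100 uM top, were applied in duplicate for 48 h to human HepaRG cells in serum-free induction medium. CCND2 mRNA by TaqMan qRT-PCR, normalised to ACTB/GAPDH/POLR2A; bidirectional fit versus DMSO.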

Read-out in assay [3]: Cyclin Dependent Kinase Inhibitor 1A (CDKN1A), CDKN1A (gene 1026)
Briefly: LTEA_HepaRG_CDKN1A: Life Technologies and Expression Analysis (LTEA) Assay for Cyclin Dependent Kinase Inhibitor 1A (CDKN1A) using HepaRG (AID 2283450). In outline:
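Gain or loss of CDKN1A transcript is scored by bidirectional fitting against 0.5% DMSO vehicle. Human HepaRG cultures receive chemicals for 48 h across an 8-point series peaking at 100 uM; expression comes from qRT-PCR.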

Read-out in assay [4]: Cyclin D1 (CCND1), CCND1 (gene 595)
The assay is described as follows: LTEA_HepaRG_CCND1: Life Technologies and Expression Analysis (LTEA) Assay for Cyclin D1 (CCND1) using HepaRG (AID 2283451). In outline: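 Expression change is measured by qRT-PCR in HepaRG cells after 48 h treatment across eight concentrations topping at 100 uM, with duplicate wells and DMSO (0.5%) serving as baseline for bidirectional fitting.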

Read-out in assay [5]: catalase (CAT), CAT (gene 847)
Briefly: LTEA_HepaRG_CAT: Life Technologies and Expression Analysis (LTEA) Assay for catalase (CAT) using HepaRG (AID 2283452).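 As to AC50: TaqMan qRT-PCR signal normalized to ACTB GAPDH and POLR2A housekeeping genes.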 The procedure, abridged:
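HepaRG cells in serum-free induction medium, 0.5% DMSO vehicle, exposed 48 h in duplicate over 8 half-log concentrations from 100 uM. CAT mRNA measured by qRT-PCR, normalized to ACTB, GAPDH, POLR2A; bidirectional fit versus DMSO.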

Read-out in assay [6]: flavin-containing dimethylaniline monooxygenases 3 (FMO3), FMO3 (gene 2328)
Briefly: LTEA_HepaRG_FMO3: Life Technologies and Expression Analysis (LTEA) Assay for flavin-containing dimethylaniline monooxygenases 3 (FMO3) using HepaRG (AID 2283453). The procedure, abridged:
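HepaRG, 48 h exposure, 8-pt half-log series from 100 uM, 0.5% DMSO vehicle, duplicates; FMO3 transcript by Fluidigm TaqMan qRT-PCR, housekeeping-normalized; gain/loss fit vs DMSO.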

Read-out in assay [7]: Cytochrome P450 (CYP1A1), CYP1A1 (gene 1543)
The assay is described as follows: LTEA_HepaRG_CYP1A1: Life Technologies and Expression Analysis (LTEA) Assay for Cytochrome P450 (CYP1A1) using HepaRG (AID 2283454). In outline:
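Using HepaRG cultures with 0.5% DMSO as vehicle, eight-concentration exposures (max 100 uM) lasted 48 h. Transcript levels were measured by TaqMan qRT-PCR and normalized to ACTB, GAPDH and POLR2A.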

Read-out in assay [8]: CFLAR gene, CFLAR (gene 8837)
The assay is described as follows: LTEA_HepaRG_CFLAR: Life Technologies and Expression Analysis (LTEA) Assay for CFLAR gene using HepaRG (AID 2283455). The procedure, abridged:
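Differentiated HepaRG cells in serum-free induction medium were exposed 48 h in duplicate to eight half-log concentrations up to 100 uM in 0.5% DMSO; mRNA measured by TaqMan qRT-PCR, normalized to ACTB, GAPDH, POLR2A; bidirectional fitting versus DMSO.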

Read-out in assay [9]: growth arrest and DNA damage 45 (GADD45A), GADD45A (gene 1647)
The assay is described as follows: LTEA_HepaRG_GADD45A: Life Technologies and Expression Analysis (LTEA) Assay for growth arrest and DNA damage 45 (GADD45A) using HepaRG (AID 2283458). The procedure, abridged: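 Differentiated HepaRG cells were exposed in duplicate for 48 h in serum-free induction medium to 8-point half-log concentrations up to 100 uM in 0.5% DMSO. GADD45A mRNA was measured by TaqMan qRT-PCR, normalized to ACTB, GAPDH and POLR2A, with bidirectional fitting versus DMSO.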

Read-out in assay [10]: Forkhead box O3 (FOXO3), FOXO3 (gene 2309)
The assay is described as follows: LTEA_HepaRG_FOXO3: Life Technologies and Expression Analysis (LTEA) Assay for Forkhead box O3 (FOXO3) using HepaRG (AID 2283459). In outline: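 Differentiated human HepaRG cells, 48 h post-plating, exposed in duplicate for 48 h in serum-free induction medium; 8-point half-log series from 100 uM in 0.5% DMSO. FOXO3 mRNA by TaqMan qRT-PCR, normalized to ACTB/GAPDH/POLR2A; bidirectional fit versus DMSO.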

Read-out in assay [11]: ABC Transporter (ABCB1), ABCB1 (gene 5243)
Briefly: LTEA_HepaRG_ABCB1: Life Technologies and Expression Analysis (LTEA) Assay for ABC Transporter (ABCB1) using HepaRG (AID 2283460). The procedure, abridged: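 HepaRG cells exposed in duplicate for 48 h in serum-free induction medium to eight half-log concentrations up to 100 uM in 0.5% DMSO. ABCB1 mRNA quantified by qRT-PCR, normalised to ACTB, GAPDH and POLR2A; fitted bidirectionally versus DMSO.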

Read-out in assay [12]: growth arrest and DNA damage 45 (GADD45B), GADD45B (gene 4616)
The assay is described as follows: LTEA_HepaRG_GADD45B: Life Technologies and Expression Analysis (LTEA) Assay for growth arrest and DNA damage 45 (GADD45B) using HepaRG (AID 2283461). The procedure, abridged: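 Human HepaRG monolayers receive chemicals for 48 h at eight half-log concentrations, highest 100 uM, in 0.5% DMSO. Expression is measured by TaqMan qRT-PCR and normalized to ACTB, GAPDH and POLR2A.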

Read-out in assay [13]: ABC Transporter (ABCC3), ABCC3 (gene 8714)
The assay is described as follows: LTEA_HepaRG_ABCC3: Life Technologies and Expression Analysis (LTEA) Assay for ABC Transporter (ABCC3) using HepaRG (AID 2283462). The procedure, abridged: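 Transcriptional change of ABCC3 in HepaRG after 48 h treatment, determined by qRT-PCR normalized to endogenous controls. Concentrations spanned eight half-log steps to 100 uM in 0.5% DMSO.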

Read-out in assay [14]: ABC Transporter (ABCB11), ABCB11 (gene 8647)
The assay is described as follows: LTEA_HepaRG_ABCB11: Life Technologies and Expression Analysis (LTEA) Assay for ABC Transporter (ABCB11) using HepaRG (AID 2283463). In outline:
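Differentiated human HepaRG cells in serum-free induction medium, dosed in duplicate for 48 h. Eight-point half-log series from 100 uM in 0.5% DMSO; ABCB11 mRNA by qRT-PCR, normalized to ACTB, GAPDH, POLR2A, fitted bidirectionally versus DMSO.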

Read-out in assay [15]: ABC Transporter (ABCC2), ABCC2 (gene 1244)
The assay is described as follows: LTEA_HepaRG_ABCC2: Life Technologies and Expression Analysis (LTEA) Assay for ABC Transporter (ABCC2) using HepaRG (AID 2283464). The procedure, abridged: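 After plating and 48 h culture, HepaRG medium is replaced with serum-free induction medium and chemicals are added (8 concentrations, max 100 uM, 0.5% DMSO) for 48 h. Total RNA then undergoes qRT-PCR for ABCC2 with housekeeping normalization.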

Read-out in assay [16]: Broad substrate specificity ATP-binding cassette transporter ABCG2 (Homo sapiens) (UniProt Q9UNQ0)
The assay is described as follows: LTEA_HepaRG_ABCG2: Life Technologies and Expression Analysis (LTEA) Assay for ABC Transporter (ABCG2) using HepaRG (AID 2283465). The procedure, abridged:
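Differentiated HepaRG cells were exposed for 48 h in serum-free induction medium to 8 half-log concentrations, top 100 uM, in 0.5% DMSO. ABCG2 mRNA was measured by qRT-PCR, normalized to ACTB, GAPDH and POLR2A, with bidirectional fitting versus DMSO.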

Read-out in assay [17]: ATP-citrate lyase (ACLY), ACLY (gene 47)
Briefly: LTEA_HepaRG_ACLY: Life Technologies and Expression Analysis (LTEA) Assay for ATP-citrate lyase (ACLY) using HepaRG (AID 2283466). In outline: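 Differentiated HepaRG cells exposed 48 h in serum-free induction medium to eight half-log concentrations up to 100 uM in 0.5% DMSO, duplicates. Transcript measured by Fluidigm TaqMan qRT-PCR, normalized to ACTB, GAPDH, POLR2A; bidirectional fit versus DMSO.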

Read-out in assay [18]: Peroxisomal acyl-coenzyme A oxidase 1 (ACOX1) gene, ACOX1 (gene 51)
The assay is described as follows: LTEA_HepaRG_ACOX1: Life Technologies and Expression Analysis (LTEA) Assay for Peroxisomal acyl-coenzyme A oxidase 1 (ACOX1) gene using HepaRG (AID 2283467). The procedure, abridged: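 HepaRG cells, plated 48 h then switched to serum-free induction medium, were exposed in duplicate for 48 h to 8-point half-log concentrations up to 100 uM in 0.5% DMSO. ACOX1 mRNA was measured by qRT-PCR, normalized to ACTB/GAPDH/POLR2A, and fitted bidirectionally versus DMSO.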

Read-out in assay [19]: Forkhead box O1 (FOXO1), FOXO1 (gene 2308)
Briefly: LTEA_HepaRG_FOXO1: Life Technologies and Expression Analysis (LTEA) Assay for Forkhead box O1 (FOXO1) using HepaRG (AID 2283456). In outline:
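Differentiated HepaRG cells, in serum-free induction medium with 0.5% DMSO, exposed 48 h in duplicate to 8-point half-log series from 100 uM. FOXO1 mRNA measured by TaqMan qRT-PCR, normalized to ACTB, GAPDH, POLR2A; bidirectional fit versus DMSO.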

Active and inactive are the calls of the source. The calls were made as follows: active = hit-call score of the fitted dose curve at least 0.9, where 1 is the maximum; inactive = score below 0.9.

By AC50 is commonly meant the concentration at which the activity in the assay is half-maximal.

Sequence of Fatty acid synthase (Homo sapiens) (P49327 whole entry, looked up): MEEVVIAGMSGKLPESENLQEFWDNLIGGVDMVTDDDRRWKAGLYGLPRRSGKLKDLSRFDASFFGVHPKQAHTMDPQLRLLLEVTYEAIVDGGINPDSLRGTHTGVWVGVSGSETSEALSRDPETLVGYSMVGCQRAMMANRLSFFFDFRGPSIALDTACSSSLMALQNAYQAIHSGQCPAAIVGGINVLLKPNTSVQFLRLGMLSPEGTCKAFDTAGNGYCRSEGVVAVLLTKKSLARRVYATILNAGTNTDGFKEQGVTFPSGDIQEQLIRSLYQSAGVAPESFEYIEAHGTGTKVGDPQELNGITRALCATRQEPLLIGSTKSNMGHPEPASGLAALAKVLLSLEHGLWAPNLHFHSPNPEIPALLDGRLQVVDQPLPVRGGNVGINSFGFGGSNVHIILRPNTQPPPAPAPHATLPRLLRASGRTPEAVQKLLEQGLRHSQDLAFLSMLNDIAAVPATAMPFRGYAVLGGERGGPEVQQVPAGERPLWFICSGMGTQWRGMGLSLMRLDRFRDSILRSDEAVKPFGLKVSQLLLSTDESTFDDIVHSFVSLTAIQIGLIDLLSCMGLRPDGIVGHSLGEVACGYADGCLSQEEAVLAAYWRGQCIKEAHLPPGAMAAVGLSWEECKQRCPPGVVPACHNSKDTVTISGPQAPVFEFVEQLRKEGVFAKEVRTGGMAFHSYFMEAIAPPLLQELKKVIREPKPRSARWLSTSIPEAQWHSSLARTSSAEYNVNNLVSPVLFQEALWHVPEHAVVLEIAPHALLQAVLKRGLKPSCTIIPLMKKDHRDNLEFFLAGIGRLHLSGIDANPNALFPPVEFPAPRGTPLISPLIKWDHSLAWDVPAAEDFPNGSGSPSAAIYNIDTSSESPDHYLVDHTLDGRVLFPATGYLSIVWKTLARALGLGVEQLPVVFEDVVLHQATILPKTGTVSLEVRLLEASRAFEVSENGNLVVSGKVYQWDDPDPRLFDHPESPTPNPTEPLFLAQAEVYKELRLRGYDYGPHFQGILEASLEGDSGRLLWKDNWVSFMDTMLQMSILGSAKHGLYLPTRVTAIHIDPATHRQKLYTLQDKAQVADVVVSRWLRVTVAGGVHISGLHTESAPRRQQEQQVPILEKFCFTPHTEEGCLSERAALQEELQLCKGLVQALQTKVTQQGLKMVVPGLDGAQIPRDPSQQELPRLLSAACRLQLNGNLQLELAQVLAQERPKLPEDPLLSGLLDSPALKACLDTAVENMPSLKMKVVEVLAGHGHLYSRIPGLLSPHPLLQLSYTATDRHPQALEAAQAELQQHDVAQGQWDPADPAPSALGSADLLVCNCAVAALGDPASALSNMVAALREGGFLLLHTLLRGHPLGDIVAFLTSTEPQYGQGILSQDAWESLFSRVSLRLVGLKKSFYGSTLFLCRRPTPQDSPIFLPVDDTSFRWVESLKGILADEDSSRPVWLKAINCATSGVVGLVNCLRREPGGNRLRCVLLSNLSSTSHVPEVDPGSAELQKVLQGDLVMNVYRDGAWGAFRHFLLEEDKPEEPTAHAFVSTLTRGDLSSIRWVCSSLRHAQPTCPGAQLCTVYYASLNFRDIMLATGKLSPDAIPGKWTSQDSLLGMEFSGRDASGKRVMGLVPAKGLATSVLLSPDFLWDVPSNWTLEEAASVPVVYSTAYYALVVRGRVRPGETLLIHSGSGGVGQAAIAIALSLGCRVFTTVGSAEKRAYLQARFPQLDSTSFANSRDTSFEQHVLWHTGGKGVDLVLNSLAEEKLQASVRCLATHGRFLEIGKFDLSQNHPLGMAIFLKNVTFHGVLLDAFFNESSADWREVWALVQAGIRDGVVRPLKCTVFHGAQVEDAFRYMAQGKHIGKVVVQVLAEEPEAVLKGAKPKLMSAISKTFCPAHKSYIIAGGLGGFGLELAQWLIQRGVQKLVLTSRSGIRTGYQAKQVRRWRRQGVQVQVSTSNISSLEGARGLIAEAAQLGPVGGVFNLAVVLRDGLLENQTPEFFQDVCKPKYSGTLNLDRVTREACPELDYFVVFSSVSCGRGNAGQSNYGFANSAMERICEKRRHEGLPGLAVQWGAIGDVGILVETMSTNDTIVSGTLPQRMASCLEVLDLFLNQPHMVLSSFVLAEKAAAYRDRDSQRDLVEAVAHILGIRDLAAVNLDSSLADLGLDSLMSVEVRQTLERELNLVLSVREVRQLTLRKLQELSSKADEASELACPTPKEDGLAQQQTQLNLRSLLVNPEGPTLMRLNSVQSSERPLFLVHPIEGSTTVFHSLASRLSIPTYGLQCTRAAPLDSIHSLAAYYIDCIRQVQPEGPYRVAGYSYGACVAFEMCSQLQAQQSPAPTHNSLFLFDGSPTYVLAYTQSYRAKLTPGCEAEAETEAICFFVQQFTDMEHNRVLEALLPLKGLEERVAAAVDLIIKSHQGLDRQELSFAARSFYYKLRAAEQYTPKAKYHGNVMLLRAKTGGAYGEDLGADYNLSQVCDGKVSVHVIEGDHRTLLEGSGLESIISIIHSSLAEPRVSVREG
Sequence of Broad substrate specificity ATP-binding cassette transporter ABCG2 (Homo sapiens) (Q9UNQ0 whole entry, looked up): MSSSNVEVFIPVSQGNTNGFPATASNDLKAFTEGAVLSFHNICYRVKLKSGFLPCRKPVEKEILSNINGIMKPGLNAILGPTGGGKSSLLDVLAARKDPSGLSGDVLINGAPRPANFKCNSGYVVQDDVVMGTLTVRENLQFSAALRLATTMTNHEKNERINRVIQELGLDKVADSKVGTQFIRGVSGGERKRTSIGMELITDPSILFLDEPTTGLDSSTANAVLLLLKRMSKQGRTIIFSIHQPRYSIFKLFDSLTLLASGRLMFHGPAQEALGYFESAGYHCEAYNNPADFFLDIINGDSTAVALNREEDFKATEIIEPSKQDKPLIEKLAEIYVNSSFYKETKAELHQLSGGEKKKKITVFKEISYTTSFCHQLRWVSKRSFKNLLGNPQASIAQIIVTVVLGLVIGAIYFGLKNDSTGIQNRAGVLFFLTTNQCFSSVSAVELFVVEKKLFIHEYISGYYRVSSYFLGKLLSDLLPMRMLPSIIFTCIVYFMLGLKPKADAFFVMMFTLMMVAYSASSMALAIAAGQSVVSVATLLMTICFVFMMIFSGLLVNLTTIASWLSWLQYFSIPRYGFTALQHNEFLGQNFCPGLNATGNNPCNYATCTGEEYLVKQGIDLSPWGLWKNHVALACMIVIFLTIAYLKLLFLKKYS

Take `CCCN(CCC)N=O`: the result in assay [1], in assay [2], in assay [3], in [4], in assay [5] and in assay [6] was inactive. The compound was classed as inactive in [8], in assay [9], in assay [10], in [11], in assay [12] and in assay [13]. The result in assay [14], in assay [15], in [16], in assay [17] and in assay [18] was inactive. Besides, the AC50 in assay [7] is 50 µM (active).

As for `Oc1ccc(C(c2ccc(O)cc2)(C(F)(F)F)C(F)(F)F)cc1`, the AC50 in assay [1] was 90.7 µM (active); in [2] it was 0.147 µM (active); in [5], 89.2 µM (active); in assay [6], 78.3 µM (active); in assay [7], 50 µM (active); in assay [8] it was 91.3 µM (active). Further, the AC50 was 86.6 µM (active) in assay [14] and 83.8 µM (active) in assay [18]. In addition, the compound was called inactive in assay [3], in assay [4], in [9], in assay [10], in assay [11] and in assay [12]. Besides, the compound was classed as inactive in [13], in assay [15], in assay [16] and in assay [17].

Turning to `C[C@]12CCC(=O)C=C1CC[C@@H]1[C@@H]2CC[C@@]2(C)[C@H]1CC[C@]2(C)O`, the AC50 was 66.1 µM (active) in assay [1]; 79.9 µM (active) in [3]; 66 µM (active) in assay [6]; 45.8 µM (active) in [9]; 5.73 µM (active) in [11]; 0.647 µM (active) in assay [14]. For the same compound, the AC50 in assay [16] is 9.08 µM (active); in assay [17], 45.8 µM (active). In addition, the compound was called inactive in assay [2], in assay [4], in assay [5], in assay [7], in assay [8] and in assay [19]. Besides, the call in assay [10], in assay [12], in assay [13] and in assay [18] was inactive.

With `ClC(Cl)=C(c1ccc(Cl)cc1)c1ccc(Cl)cc1`, the AC50 in assay [1] is 50 µM (active); in [7], 36.8 µM (active); in assay [9] it was 0.0693 µM (active); in assay [11], 23.2 µM (active); in assay [15], 10.8 µM (active); in assay [16] it was 8.74 µM (active). The compound was called inactive in assay [2], in assay [3], in assay [4], in assay [5], in assay [6] and in [8]. Also, the call in assay [10], in [12], in assay [13], in assay [14], in [17] and in [18] was inactive.
